Compound activity as filed in PubChem BioAssay.
A selection: hits, their analogues and other compounds. The true share with any hit is near 3.5%.
FBW7 activator: FBW7 E3 ligase activators, primary screen, biochemical, AlphaScreen, human | AID 1259310, 2017 | normalized activity (activation), % at 26.1 µM | AlphaScreen FBW7–phospho-cyclin E peptide binding, activator screen | 0.13% of 650,000 active; in the data active means normalized activity above about 1.9%;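 further: purified mutant Fbw7 with reduced substrate affinity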
GPR151 ag: activators of human GPR151, primary screen, cell-based, PathHunter beta-arrestin, luminescence; 1% of 650,000 active; activation, % at 11.2 µM; G-protein coupled receptor 151 (Homo sapiens), Q8TDV0; PathHunter beta-arrestin GPR151 cells; AID 1508602, 2020; in the data active means activation above about 4.9%;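 further: 0% = median of compound wells and 100% = cells with positive control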
Target sequence (Q8TDV0 whole entry, looked up): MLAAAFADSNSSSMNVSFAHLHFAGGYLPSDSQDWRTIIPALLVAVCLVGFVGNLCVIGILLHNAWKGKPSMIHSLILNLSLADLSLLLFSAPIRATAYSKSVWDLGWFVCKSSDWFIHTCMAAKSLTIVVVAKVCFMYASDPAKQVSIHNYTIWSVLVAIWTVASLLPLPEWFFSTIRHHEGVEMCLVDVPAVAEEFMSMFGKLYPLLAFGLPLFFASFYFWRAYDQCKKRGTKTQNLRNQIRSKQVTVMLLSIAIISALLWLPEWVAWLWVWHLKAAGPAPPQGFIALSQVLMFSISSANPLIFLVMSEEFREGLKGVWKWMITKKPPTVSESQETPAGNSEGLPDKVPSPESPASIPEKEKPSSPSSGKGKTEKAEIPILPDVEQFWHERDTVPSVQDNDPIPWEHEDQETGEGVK
MITF inh: MITF inhibitors, primary screen, biochemical, AlphaScreen, human; AlphaScreen MITF homodimerization, bead proximity signal; 0.91% of 650,000 active; Microphthalmia-associated transcription factor (Homo sapiens), O75030; inhibition, % at 2.6 µM; in the data active means inhibition above about 50%;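 further: 0% = vehicle wells with protein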
TEAD-YAP inh: TEAD-YAP interaction inhibition, primary screen, TEAD-YAP interaction inhibitor project, luminescence, HEK-TIYL cells; TEAD-Gal4/YAP UAS-luciferase luminescence; inhibition, % at 9.12 µM; 1.4% of 640,000 active; AID 1259422, 2018; in the data active means inhibition above about 32%;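 further: 0% = median of test compound wells and 100% = reference inhibitor wells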
Starred values were filed as active, the others as inactive.

SMILES	FBW7 activator	GPR151 ag	MITF inh	TEAD-YAP inh
CCOc1cc(CN2CCN(Cc3cccc(OC)c3OC)CC2)ccc1OC	0	1	11	-7
CC1CN(C2CCN(Cc3cc(Br)ccc3O)CC2)CC(C)O1 (configuration not stated)	0	0	70*	10
CCC(C(=O)N1CCCC1)c1ccccc1 (configuration not stated)	0	0	-12	2
O=C(Nc1ccccc1)N1CCC2(CC1)NCCc1c2[nH]c2ccc(Cl)cc12	0	0	10	46*
COCCN1CCCc2ccc(NS(=O)(=O)c3ccc(C)c(C)c3)cc21	0	-1	-6	7
Cc1ccc(C(=O)NC(=S)NC(C)C)cc1Br	0	0	-5	-32
O=c1cc(-c2ccccc2)oc2c(O)c(O)ccc12	0	-1	11	43*
CCCCN(CC(N)=O)S(=O)(=O)c1ccc2c(c1)OCCO2	0	2	-6	-4
COc1cc(OC)nc(Sc2ccccc2/C=N/O)n1	0	3	4	57*
COc1cc(OC)c(NC(=O)c2ccc(N3CC4CC(C3)c3cccc(=O)n3C4)c([N+](=O)[O-])c2)cc1Cl (configuration not stated)	0	0	21	-17
Cn1ncc2cc(Nc3ncc4ccc(-c5cn[nH]c5)cc4n3)ccc21	0	4	22	71*
CCNc1nc(NCC)n2c(SCC(=O)Nc3cc(=O)n(C)c(=O)n3C)nnc2n1	0	0	73*	-3
CC1=CSC2=NC(=O)/C(=C/c3cc(C)n(-c4ccccc4C)c3C)C(=N)N12	0	0	15	68*
O=C(C1CCN(Cc2cc(Cl)ccc2O)CC1)N1CCN(Cc2ccccc2)CC1	0	1	59*	6
COC(=O)CSc1nnc(-c2ccco2)n1-c1ccc(F)cc1	0	1	1	12
CCOC(=O)/C(=N\Nc1ncnc2ccccc12)c1cccs1	0	-10	-3	36*
CCN(CC)CCNC(=O)C1CCN(c2nnc(N3CCCC3=O)s2)CC1	0	-1	5	1
CC(=O)Nc1ccc(Nc2nc(Nc3ccncn3)nc3c2ncn3C(C)C)cc1	0	-1	4	-9
Cc1sc2nc(-c3cccnc3)nc(NCCSCc3ccco3)c2c1C	0	0	3	68*
COc1ccc(Nc2cc(N3CCCCCC3)c3nonc3c2[N+](=O)[O-])cc1	0	1	-16	1
CCC1C(=O)NCCN1Cc1ccc2c(c1)CN(Cc1ccc(Cl)cc1)CCO2 (configuration not stated)	0	0	7	3
CCS(=O)(=O)N1CCN(Cc2ccccc2[N+](=O)[O-])CC1	0	0	-1	2
COc1cccc(C(=O)CC(=O)C(=O)Nc2cccc(C(C)=O)c2)c1	0	0	21	6
Cc1ccc(C)n1-c1ccc(Br)cc1C(=O)O	-1	-1	82*	-1
O=C(NCC1CCC2(CCN(Cc3cc4ccccc4s3)CC2)O1)c1cccnc1 (configuration not stated)	0	2	4	1
SMILES	FBW7 activator	GPR151 ag	MITF inh	TEAD-YAP inh
CCOC(=O)C1CCN(C(=O)c2cc(S(=O)(=O)N3CCCC3)cn2C)CC1	0	0	8	8
CC(=O)Nc1ccc(Nc2nc(Nc3ccncc3)nc3c2ncn3-c2ccccc2)cc1	3.4*	-2	-14	45*
CSc1nnc2c(n1)OC(c1ccc(-c3cccc(Br)c3)o1)Nc1ccccc1-2 (configuration not stated)	0	0	-7	2
COc1cc([N+](=O)[O-])cc(/C=N/NC(=O)c2ccncc2)c1O	-1	-1	83*	5
C=CCOC(=O)C1=C(C)NC(=S)NC1c1ccc(C(=O)OC)cc1 (configuration not stated)	0	-1	1	36*
O=C(CNC1CCCC1)Nc1ccccc1N1CCCCCC1	0	2	18	-3
CN(Cc1c(F)cccc1Cl)C(=O)CSc1nnc(N)s1	0	1	-12	6
O=C(O)CCN1C(=O)/C(=C/c2cccc(O)c2)SC1=S	0	2	-2	2
Cc1cc(-c2ncn(-c3ccc(Nc4ncc5ccc(-c6cnn(C)c6)cc5n4)cc3)n2)ccn1	1	-3	27	88*
CCOc1ccc(NC(=O)CSC2=C(C#N)C(c3ccncc3)C(C(=O)Nc3ccccc3)=C(C)N2)cc1 (configuration not stated)	0	-2	-16	-4
Cc1csc(NC(=O)CCc2c(C)nc3cc(-c4ccccc4)nn3c2C)n1	1	0	1	38*
CCCC1=Nc2cc(C(=O)NCCOC)ccc2Sc2ccccc21	0	0	9	51*
CN1CCN(Cc2cc(Br)c3cccnc3c2O)CC1	-1	1	89*	45*
CN(C)c1ccc(-c2nc3ccccc3n2C)cc1	0	-8	28	93*
O=C(Cn1nnc(-c2ccccc2NC(=O)c2ccc(F)cc2)n1)NCc1cccs1	2.5*	0	9	2
O=C(CCc1nnc(-c2ccc3c(c2)OCO3)o1)N1CCc2c([nH]c3ccccc23)C1	0	-1	14	0
Cc1ccc(Cl)cc1N1CCN(C(=O)c2coc(=O)c3ccccc23)CC1	0	1	-10	61*
CC(C)(C)Nc1ccc2nonc2c1[N+](=O)[O-]	0	-1	4	1
COc1ccccc1/C=C1\NC(=S)NC1=O	0	-1	-3	2
COCCNCCOCCOc1ccc(C(C)(C)C)cc1C	0	-2	26	-5
CCOc1ccccc1C(=O)Nc1ccccc1C(=O)OC	0	2	-9	53*
O=C(COc1cccc2ccc(N3CCOCC3)nc12)Nc1cccc(F)c1	0	3	1	34*
COC(=O)C1=C(C(=O)OC)SC(=C2C(=S)C(C)(C)N(C(=O)CN3C(=O)CCC3=O)c3c(OC)cccc32)S1	0	0	12	-3
COC(=O)C(=O)Nc1nc2ccc(C(=O)c3ccccc3C(=O)OC(C)C)cc2[nH]1	0	2	-14	52*
Cc1ccc2onc(CNC(=O)NC3CCCC(C)C3C)c2c1 (configuration not stated)	0	4	0	3
